# Results taken from paper PMC11062922 (Nature Chemical Biology, 2023).
# Like-named read-outs stand apart in the source and are kept apart here.
# How the values were obtained:
# PKN1 = conditions: read-out: apparent Kd, n = 1
# PLK4 = conditions: read-out: apparent Kd, n = 1
substance,measurement,setting,value
Lestaurtinib,potency estimated from few doses,"PKN1; compound concentrations:100 nM and 1000 nM (sheet 'Lestaurtinib' of Supplementary Table 1),run:Lestaurtinib_02624_R2,Plate:MR020",430 nM
same,potency estimated from few doses,"PKN1; compound concentrations:100 nM and 1000 nM (sheet 'Lestaurtinib' of Supplementary Table 1),run:Lestaurtinib_02624_R3,Plate:MR020",513 nM
same,potency estimated from few doses,"PKN1; compound concentrations:100 nM and 1000 nM (sheet 'Lestaurtinib' of Supplementary Table 1),run:Lestaurtinib_02724_R1,Plate:MR021",487 nM
same,potency estimated from few doses,"PKN1; compound concentrations:100 nM and 1000 nM (sheet 'Lestaurtinib' of Supplementary Table 1),run:Lestaurtinib_02724_R2,Plate:MR021",386 nM
same,potency estimated from few doses,"PKN1; compound concentrations:100 nM and 1000 nM (sheet 'Lestaurtinib' of Supplementary Table 1),run:Lestaurtinib_02741_R3,Plate:MR023",518 nM
same,potency estimated from few doses,"PKN1; compound concentrations:100 nM and 1000 nM (sheet 'Lestaurtinib' of Supplementary Table 1),run:Lestaurtinib_02748_R1,Plate:MR024",418 nM
same,potency estimated from few doses,"PKN1; compound concentrations:100 nM and 1000 nM (sheet 'Lestaurtinib' of Supplementary Table 1),run:Lestaurtinib_02748_R2,Plate:MR024",511 nM
same,potency estimated from few doses,"PKN1; compound concentrations:100 nM and 1000 nM (sheet 'Lestaurtinib' of Supplementary Table 1),run:Lestaurtinib_02748_R3,Plate:MR024",440 nM
same,potency estimated from few doses,"PKN1; compound concentrations:100 nM and 1000 nM (sheet 'Lestaurtinib' of Supplementary Table 1),run:Lestaurtinib_02752_R1,Plate:MR025",489 nM
same,potency estimated from few doses,"PKN1; compound concentrations:100 nM and 1000 nM (sheet 'Lestaurtinib' of Supplementary Table 1),run:Lestaurtinib_02752_R2,Plate:MR025",414 nM
same,potency estimated from few doses,"PKN1; compound concentrations:100 nM and 1000 nM (sheet 'Lestaurtinib' of Supplementary Table 1),run:Lestaurtinib_02752_R3,Plate:MR025",448 nM
same,potency estimated from few doses,"PKN1; compound concentrations:100 nM and 1000 nM (sheet 'Lestaurtinib' of Supplementary Table 1),run:Lestaurtinib_02765_R1,Plate:MR026",524 nM
same,potency estimated from few doses,"PKN1; compound concentrations:100 nM and 1000 nM (sheet 'Lestaurtinib' of Supplementary Table 1),run:Lestaurtinib_02765_R3,Plate:MR026",568 nM
same,potency estimated from few doses,"PKN1; compound concentrations:100 nM and 1000 nM (sheet 'Lestaurtinib' of Supplementary Table 1),run:Lestaurtinib_02766_R1,Plate:MR027",532 nM
same,potency estimated from few doses,"PKN1; compound concentrations:100 nM and 1000 nM (sheet 'Lestaurtinib' of Supplementary Table 1),run:Lestaurtinib_02766_R2,Plate:MR027",582 nM
same,potency estimated from few doses,"PKN1; compound concentrations:100 nM and 1000 nM (sheet 'Lestaurtinib' of Supplementary Table 1),run:Lestaurtinib_02766_R3,Plate:MR027",483 nM
same,potency estimated from few doses,"PKN1; compound concentrations:100 nM and 1000 nM (sheet 'Lestaurtinib' of Supplementary Table 1),run:Lestaurtinib_02768_R1,Plate:MR028",403 nM
same,potency estimated from few doses,"PKN1; compound concentrations:100 nM and 1000 nM (sheet 'Lestaurtinib' of Supplementary Table 1),run:Lestaurtinib_02768_R2,Plate:MR028",488 nM
same,potency estimated from few doses,"PKN1; compound concentrations:100 nM and 1000 nM (sheet 'Lestaurtinib' of Supplementary Table 1),run:Lestaurtinib_02768_R3,Plate:MR028",424 nM
same,potency estimated from few doses,"PKN1; compound concentrations:100 nM and 1000 nM (sheet 'Lestaurtinib' of Supplementary Table 1),run:Lestaurtinib_02795_R1,Plate:MR022",453 nM
same,potency estimated from few doses,"PKN1; compound concentrations:100 nM and 1000 nM (sheet 'Lestaurtinib' of Supplementary Table 1),run:Lestaurtinib_02795_R2,Plate:MR022",443 nM
same,potency estimated from few doses,"PKN1; compound concentrations:100 nM and 1000 nM (sheet 'Lestaurtinib' of Supplementary Table 1),run:Lestaurtinib_02795_R3,Plate:MR022",422 nM
same,potency estimated from few doses,"PKN1; compound concentrations:100 nM and 1000 nM (sheet 'Lestaurtinib' of Supplementary Table 1),run:Lestaurtinib_02802_R1,Plate:MR029",473 nM
same,potency estimated from few doses,"PKN1; compound concentrations:100 nM and 1000 nM (sheet 'Lestaurtinib' of Supplementary Table 1),run:Lestaurtinib_02802_R2,Plate:MR029",433 nM
same,potency estimated from few doses,"PKN1; compound concentrations:100 nM and 1000 nM (sheet 'Lestaurtinib' of Supplementary Table 1),run:Lestaurtinib_02802_R3,Plate:MR029",181 nM
same,potency estimated from few doses,"PKN1; compound concentrations:100 nM and 1000 nM (sheet 'Lestaurtinib' of Supplementary Table 1),run:Lestaurtinib_03172_R1,Plate:MR031",435 nM
same,potency estimated from few doses,"PKN1; compound concentrations:100 nM and 1000 nM (sheet 'Lestaurtinib' of Supplementary Table 1),run:Lestaurtinib_03172_R3,Plate:MR031",358 nM
same,potency estimated from few doses,"PKN1; compound concentrations:100 nM and 1000 nM (sheet 'Lestaurtinib' of Supplementary Table 1),run:Lestaurtinib_03252_R2,Plate:MR032",94.9 nM
same,potency estimated from few doses,"PKN1; compound concentrations:100 nM and 1000 nM (sheet 'Lestaurtinib' of Supplementary Table 1),run:Lestaurtinib_03260_R1,Plate:MR033",514 nM
same,potency estimated from few doses,"PKN1; compound concentrations:100 nM and 1000 nM (sheet 'Lestaurtinib' of Supplementary Table 1),run:Lestaurtinib_03260_R2,Plate:MR033",559 nM
same,potency estimated from few doses,"PKN1; compound concentrations:100 nM and 1000 nM (sheet 'Lestaurtinib' of Supplementary Table 1),run:Lestaurtinib_03260_R3,Plate:MR033",518 nM
same,potency estimated from few doses,"PLK4; compound concentrations:100 nM and 1000 nM (sheet 'Lestaurtinib' of Supplementary Table 1),run:Lestaurtinib_02339_R1,Plate:MR001",80.5 nM
same,potency estimated from few doses,"PLK4; compound concentrations:100 nM and 1000 nM (sheet 'Lestaurtinib' of Supplementary Table 1),run:Lestaurtinib_02339_R2,Plate:MR001",64.4 nM
same,potency estimated from few doses,"PLK4; compound concentrations:100 nM and 1000 nM (sheet 'Lestaurtinib' of Supplementary Table 1),run:Lestaurtinib_02339_R3,Plate:MR001",51.7 nM
same,potency estimated from few doses,"PLK4; compound concentrations:100 nM and 1000 nM (sheet 'Lestaurtinib' of Supplementary Table 1),run:Lestaurtinib_02364_R2,Plate:MR002",202 nM
same,potency estimated from few doses,"PLK4; compound concentrations:100 nM and 1000 nM (sheet 'Lestaurtinib' of Supplementary Table 1),run:Lestaurtinib_02367_R1,Plate:MR003",62.3 nM
same,potency estimated from few doses,"PLK4; compound concentrations:100 nM and 1000 nM (sheet 'Lestaurtinib' of Supplementary Table 1),run:Lestaurtinib_02367_R2,Plate:MR003",75.5 nM
same,potency estimated from few doses,"PLK4; compound concentrations:100 nM and 1000 nM (sheet 'Lestaurtinib' of Supplementary Table 1),run:Lestaurtinib_02381_R1,Plate:MR004",71 nM
same,potency estimated from few doses,"PLK4; compound concentrations:100 nM and 1000 nM (sheet 'Lestaurtinib' of Supplementary Table 1),run:Lestaurtinib_02381_R2,Plate:MR004",73.6 nM
same,potency estimated from few doses,"PLK4; compound concentrations:100 nM and 1000 nM (sheet 'Lestaurtinib' of Supplementary Table 1),run:Lestaurtinib_02381_R3,Plate:MR004",93.7 nM
same,potency estimated from few doses,"PLK4; compound concentrations:100 nM and 1000 nM (sheet 'Lestaurtinib' of Supplementary Table 1),run:Lestaurtinib_02407_R1,Plate:MR005",45.6 nM
same,potency estimated from few doses,"PLK4; compound concentrations:100 nM and 1000 nM (sheet 'Lestaurtinib' of Supplementary Table 1),run:Lestaurtinib_02407_R2,Plate:MR005",39.3 nM
same,potency estimated from few doses,"PLK4; compound concentrations:100 nM and 1000 nM (sheet 'Lestaurtinib' of Supplementary Table 1),run:Lestaurtinib_02407_R3,Plate:MR005",47.3 nM
